Test [1] addresses Nuclear respiratory factor 1 (Homo sapiens) (UniProt Q16656). Briefly: ATG_NRF1_CIS: Attagene CIS-FACTORIAL HepG2 Assay for human Nuclear Respiratory Factor 1 (NRF1) Orphan Gene (AID 2282987). The note with it: HepG2 NRF1 cis-element reporter, Attagene multiplex; actives raise or lower the signal. A digest of the protocol:
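HepG2 cells transiently transfected with multiple cis-regulated reporter units, exposed 24 h. Reporter mRNAs measured by RT-PCR, fluorescent labelling, HpaI digestion and capillary electrophoresis; bidirectional fitting against DMSO.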

The target in test [2] is Myc proto-oncogene protein (Homo sapiens) (UniProt P01106). Briefly: ATG_Myc_CIS: Attagene CIS-FACTORIAL HepG2 Assay for human Myelocytomatosis (Myc) Proto-Oncogene Transcription Factor (AID 2282990). The note with it: HepG2, Attagene cis-reporter transcription factor activity; actives raise or lower the signal. The method, boiled down:
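Transiently transfected HepG2 cells bearing cis-promoter reporter units for endogenous transcription factors; 24 h exposure. Reporter mRNA measured by RT-PCR, 6-FAM primer extension, HpaI cut and capillary electrophoresis; bidirectional fit relative to DMSO.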

Test [3] is described as follows: ATG_NF_kB_CIS: Attagene CIS-FACTORIAL HepG2 Assay for human Nuclear Factor Kappa B (NF-kB) (AID 2282991). The note with it: HepG2 Attagene cis-factorial NF-kB reporter mRNA; actives raise or lower the signal. The method, boiled down: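 HepG2 cells transfected with cis-promoter-driven reporter units, so endogenous transcription factor activity is measured. Reporter mRNA quantified 24 h after dosing by RT-PCR and capillary electrophoresis, with bidirectional fitting against DMSO.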

The nature of test [4]: ATG_NRF2_ARE_CIS: Attagene CIS-FACTORIAL HepG2 Assay for human Nuclear Factor Erythroid 2 Related Factor 2 (NFR2) response to Antioxidant Response Elements (ARE) (AID 2282992).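 As to AC50: reporter mRNA level measured by RT-PCR and capillary electrophoresis fluorescence.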 The note with it: HepG2 Attagene ARE/NRF2 reporter, transcription factor activity; actives raise or lower the signal. The method, boiled down: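 Multiplexed reporter mRNA profiling in HepG2 after a 24 h chemical exposure. Curves fitted in both directions relative to DMSO negative control.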

Test [5] addresses Cellular tumor antigen p53 (Homo sapiens) (UniProt P04637). Briefly: ATG_p53_CIS: Attagene CIS-FACTORIAL HepG2 Assay for human p53 Transcription Factor (AID 2282994). The note with it: HepG2 p53 cis-element reporter, Attagene mRNA; actives raise or lower the signal. The method, boiled down:
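Multiplexed reporter mRNA assay in human HepG2 liver cells; cis-regulated units report endogenous factor activity. Values come from bidirectional curve fitting against DMSO negative control after 24 h treatment.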

A short description of test [6]: BSK_3C_uPAR: BioMAP Diversity Plus: 3C Assay for Urokinase-type plasminogen activator receptor (uPAR) Biomarker Activity (AID 2282998). The note with it: BioMAP 3C HUVEC, uPAR biomarker ELISA; actives raise or lower the signal. The method, boiled down:
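Cell-surface uPAR on HUVEC (3C system) read by ELISA at 24 h post-treatment, with DMSO as baseline and fitting in both directions. Parallel cultures stained with SRB to flag overt cytotoxicity.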

A short description of test [7]: BSK_3C_VCAM1: BioMAP Diversity Plus: 3C Assay for Vascular cell adhesion molecule 1 (VCAM1) Biomarker Activity (AID 2282999). The following applies: BioMAP 3C HUVEC, VCAM1 ELISA, cytokine-stimulated; actives raise or lower the signal. A digest of the protocol:
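Human umbilical vein endothelial cells (3C system), biomarker read by ELISA 24 h after dosing; bidirectional fit against DMSO baseline. Cytotoxicity tracked by SRB total-protein staining in parallel cultures at biomarker time.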
(ELISA stands for enzyme-linked immunosorbent assay.)

In test [8] the target is human Peroxisome Proliferator-activated Receptor alpha (PPARa), PPARA (gene 5465) (UniProt Q07869). Briefly: ATG_PPARa_TRANS: Attagene TRANS-FACTORIAL HepG2 Assay for human Peroxisome Proliferator-activated Receptor alpha (PPARa) (AID 2283001; active = hit-call score of the fitted dose curve at least 0.9, where 1 is the maximum). The method, boiled down: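 Measures transcriptional activity of an exogenous chimeric PPARa-Gal4 protein in transiently transfected HepG2 cells after 24 h dosing. Reporter mRNA quantified via RT-PCR and capillary electrophoresis; DMSO served as negative control.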

Test [9] deals with human Peroxisome Proliferator-activated Receptor delta (PPARd), PPARD (gene 5467) (UniProt Q03181). Briefly: ATG_PPARd_TRANS: Attagene TRANS-FACTORIAL HepG2 Assay for human Peroxisome Proliferator-activated Receptor delta (PPARd) (AID 2283002; active = hit-call score of the fitted dose curve at least 0.9, where 1 is the maximum). A digest of the protocol:
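HepG2 cells transiently transfected with GAL4-UAS multiplexed reporter units driven by exogenous chimeric NR-GAL4 proteins; 24 h compound exposure. Reporter mRNA measured by RT-PCR, 6-FAM primer extension, HpaI digestion and capillary electrophoresis; gain of signal fitted relative to DMSO.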

In test [10] the target is human Retinoic Acid Receptor beta (RARb), RARB (gene 5915) (UniProt P10826). Briefly: ATG_RARb_TRANS: Attagene TRANS-FACTORIAL HepG2 Assay for human Retinoic Acid Receptor beta (AID 2283004; active = hit-call score of the fitted dose curve at least 0.9, where 1 is the maximum). The method, boiled down:
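Fluorescent capillary-electrophoresis detection of GAL4-UAS reporter mRNA defines the endpoint, with induction over DMSO-treated wells scored as activity. Transiently transfected human hepatoma HepG2 cells expressing exogenous NR–Gal4 proteins are exposed to test chemicals for 24 h.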

Test [11] addresses Peroxisome proliferator-activated receptor gamma (Homo sapiens) (UniProt P37231). Briefly: ATG_PPARg_TRANS: Attagene TRANS-FACTORIAL HepG2 Assay for human Peroxisome Proliferator-activated Receptor-gamma (PPARg) (AID 2283007; active = hit-call score of the fitted dose curve at least 0.9, where 1 is the maximum). The method, boiled down: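 HepG2 cells are transiently transfected with GAL4-UAS reporter units driven by chimeric NR-Gal4 fusions and dosed for 24 h. Reporter mRNA is quantified by RT-PCR, 6-FAM labelling, HpaI digestion and capillary electrophoresis. Induction is scored against DMSO.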

Test [12] in a line: ATG_NFI_CIS: Attagene CIS-FACTORIAL HepG2 Assay for human Nuclear Factor I (NFI) (AID 2282989). The following applies: HepG2 cis-regulatory reporter, NFI response element transcription; actives raise or lower the signal. A digest of the protocol: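 Reporter transcripts were measured by RT-PCR with fluorescent primer extension and capillary electrophoresis 24 h post-treatment. HepG2 cells carried transiently transfected cis-regulated reporter constructs reporting endogenous factor activity; gain or loss fitted against DMSO baseline.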

Test [13] is described as follows: ATG_Oct_MLP_CIS: Attagene CIS-FACTORIAL HepG2 Assay for human Octamer-Binding Transcription Factor (Oct) (AID 2282993). The following applies: HepG2 Attagene cis-factorial Oct reporter, mRNA; actives raise or lower the signal. A digest of the protocol:
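Readout is reporter transcript level from RT-PCR with fluorescent primer extension and capillary electrophoresis, fitted in both directions against DMSO. Transfected HepG2 reporter units report endogenous factor activity after 24 h dosing.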

Test [14] addresses Nuclear receptor subfamily 1 group I member 2 (Homo sapiens) (UniProt O75469). Briefly: ATG_PXR_TRANS: Attagene TRANS-FACTORIAL HepG2 Assay for human Pregnane X Receptor (PXR) (AID 2283008; active = hit-call score of the fitted dose curve at least 0.9, where 1 is the maximum). A digest of the protocol:
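Measures mRNA induction of a GAL4-UAS-driven reporter in human HepG2 cells transiently expressing PXR fused to Gal4, following 24 h treatment. DMSO served as negative control and baseline.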

Test [15] addresses human Retinoic Acid Receptor gamma (RARg), RARG (gene 5916) (UniProt P13631). Briefly: ATG_RARg_TRANS: Attagene TRANS-FACTORIAL HepG2 Assay for human Retinoic Acid Receptor gamma (RARg) (AID 2283009; active = hit-call score of the fitted dose curve at least 0.9, where 1 is the maximum). The method, boiled down: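 HepG2 cells transiently transfected with multiplexed reporter units expressing chimeric RARg-GAL4 and GAL4-UAS-driven reporters; 24 h compound exposure. Reporter mRNA quantified by RT-PCR with fluorescent labelling and capillary electrophoresis; gain-of-signal fitted relative to DMSO baseline.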

A short description of test [16]: BSK_3C_TissueFactor: BioMAP Diversity Plus: 3C Assay for Tissue Factor Biomarker Activity (AID 2282997). The note with it: BioMAP 3C HUVEC, tissue factor biomarker readout; actives raise or lower the signal. A digest of the protocol: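 Endothelial monolayers (human umbilical vein, primary) are dosed, incubated 24 h, and assayed for Tissue Factor by ELISA; DMSO serves as negative control for bidirectional fitting.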

Test [17] can be described thus: BSK_4H_Eotaxin3: BioMAP Diversity Plus: 4H Assay for Eotaxin 3 Biomarker Activity (AID 2283000).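 Also: CCL26 protein level quantified by ELISA in parallel with SRB cytotoxicity check.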 The note with it: primary human endothelial cells (HUVEC); actives raise or lower the signal. The method, boiled down:
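ELISA quantitation of CCL26 (Eotaxin-3) protein from chemically dosed human vascular endothelial cells at 24 h; increases and decreases both scored relative to DMSO-treated baseline.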

Test [18] is described as follows: BSK_3C_Proliferation: Cell Proliferation Assessment in the BioMAP Diversity Plus: 3C Assay (AID 2283006). The following applies: primary human endothelial cells (HUVEC). A digest of the protocol: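 Human umbilical vein endothelial cells were grown sub-confluent and exposed to chemical for 48 h, then fixed with 10% TCA and stained with 0.1% sulforhodamine B; absorbance at 560 nm gave relative cell number, fitted bidirectionally against DMSO baseline.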

Test [19] addresses Retinoic acid receptor alpha (Homo sapiens) (UniProt P10276). Briefly: ATG_RARa_TRANS: Attagene TRANS-FACTORIAL HepG2 Assay for human Retinoic Acid Receptor alpha (RARa) (AID 2283005; active = hit-call score of the fitted dose curve at least 0.9, where 1 is the maximum). The method, boiled down:
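HepG2 transiently transfected with multiplex GAL4-UAS reporter units including a human RARa–GAL4 chimera; 24 h compound exposure. Reporter mRNA quantified by RT-PCR, 6-FAM labeling and capillary electrophoresis; gain of signal versus DMSO.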

Results filed as inconclusive are left out. More than one record can exist for a structure, and the calls need not agree. The source made the active and inactive calls. The calls were made as follows, unless noted: active = hit-call score of the fitted dose curve at least 0.9, where 1 is the maximum; inactive = score below 0.9.

Sequence of human Retinoic Acid Receptor beta (RARb), RARB (gene 5915) (P10826 whole entry, looked up, the tested form may be a part): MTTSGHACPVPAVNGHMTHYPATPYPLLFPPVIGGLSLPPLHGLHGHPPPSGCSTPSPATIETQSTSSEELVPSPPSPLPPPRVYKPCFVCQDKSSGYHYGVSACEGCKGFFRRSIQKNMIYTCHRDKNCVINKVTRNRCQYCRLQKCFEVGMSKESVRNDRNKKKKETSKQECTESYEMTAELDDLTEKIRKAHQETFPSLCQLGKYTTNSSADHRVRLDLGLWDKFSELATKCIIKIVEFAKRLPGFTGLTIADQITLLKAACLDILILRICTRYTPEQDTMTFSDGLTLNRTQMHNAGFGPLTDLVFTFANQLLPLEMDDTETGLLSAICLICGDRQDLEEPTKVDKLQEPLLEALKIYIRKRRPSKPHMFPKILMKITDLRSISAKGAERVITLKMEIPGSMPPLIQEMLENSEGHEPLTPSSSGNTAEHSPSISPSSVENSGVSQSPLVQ
Sequence of Peroxisome proliferator-activated receptor gamma (Homo sapiens) (P37231 whole entry, looked up, the tested form may be a part): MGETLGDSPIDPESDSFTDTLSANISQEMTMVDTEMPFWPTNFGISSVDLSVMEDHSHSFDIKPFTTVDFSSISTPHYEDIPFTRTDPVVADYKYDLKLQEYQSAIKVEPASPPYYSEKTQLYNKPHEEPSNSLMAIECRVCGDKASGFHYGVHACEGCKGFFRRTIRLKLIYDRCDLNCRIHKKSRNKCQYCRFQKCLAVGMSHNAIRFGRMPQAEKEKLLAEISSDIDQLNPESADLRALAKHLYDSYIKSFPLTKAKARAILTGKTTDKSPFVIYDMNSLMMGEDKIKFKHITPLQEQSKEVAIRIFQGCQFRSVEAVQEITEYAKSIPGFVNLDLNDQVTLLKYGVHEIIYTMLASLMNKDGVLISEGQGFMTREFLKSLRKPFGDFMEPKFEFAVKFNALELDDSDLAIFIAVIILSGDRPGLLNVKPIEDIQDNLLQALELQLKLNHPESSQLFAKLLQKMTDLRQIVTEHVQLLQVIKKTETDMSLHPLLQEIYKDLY
Sequence of human Peroxisome Proliferator-activated Receptor alpha (PPARa), PPARA (gene 5465) (Q07869 whole entry, looked up, the tested form may be a part): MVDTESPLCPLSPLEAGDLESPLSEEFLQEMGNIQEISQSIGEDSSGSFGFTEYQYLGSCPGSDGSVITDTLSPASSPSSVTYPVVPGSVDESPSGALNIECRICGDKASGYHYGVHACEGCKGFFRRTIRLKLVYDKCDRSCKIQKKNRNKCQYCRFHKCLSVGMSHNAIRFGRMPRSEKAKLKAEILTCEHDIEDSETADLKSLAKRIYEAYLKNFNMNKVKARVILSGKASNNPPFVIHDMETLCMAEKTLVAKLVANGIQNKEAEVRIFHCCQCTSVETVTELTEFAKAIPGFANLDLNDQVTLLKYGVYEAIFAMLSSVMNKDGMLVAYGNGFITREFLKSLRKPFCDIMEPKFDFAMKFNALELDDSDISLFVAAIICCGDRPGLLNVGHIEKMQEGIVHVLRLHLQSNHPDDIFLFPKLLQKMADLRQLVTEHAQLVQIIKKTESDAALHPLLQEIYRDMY
Sequence of Nuclear respiratory factor 1 (Homo sapiens) (Q16656 whole entry, looked up): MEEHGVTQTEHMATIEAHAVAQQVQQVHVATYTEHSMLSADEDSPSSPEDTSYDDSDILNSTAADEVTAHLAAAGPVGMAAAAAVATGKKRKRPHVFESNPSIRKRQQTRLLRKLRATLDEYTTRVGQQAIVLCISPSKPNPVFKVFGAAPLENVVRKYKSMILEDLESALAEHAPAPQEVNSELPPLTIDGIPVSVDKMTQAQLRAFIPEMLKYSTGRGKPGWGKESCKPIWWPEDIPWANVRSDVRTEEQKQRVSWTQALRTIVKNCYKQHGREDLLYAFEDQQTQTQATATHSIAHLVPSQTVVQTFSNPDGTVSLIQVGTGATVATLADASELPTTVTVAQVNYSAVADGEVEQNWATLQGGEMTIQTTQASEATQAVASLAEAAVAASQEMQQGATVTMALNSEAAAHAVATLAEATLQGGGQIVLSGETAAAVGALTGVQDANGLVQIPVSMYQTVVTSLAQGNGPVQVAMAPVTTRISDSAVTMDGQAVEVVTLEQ
Sequence of Myc proto-oncogene protein (Homo sapiens) (P01106 whole entry, looked up): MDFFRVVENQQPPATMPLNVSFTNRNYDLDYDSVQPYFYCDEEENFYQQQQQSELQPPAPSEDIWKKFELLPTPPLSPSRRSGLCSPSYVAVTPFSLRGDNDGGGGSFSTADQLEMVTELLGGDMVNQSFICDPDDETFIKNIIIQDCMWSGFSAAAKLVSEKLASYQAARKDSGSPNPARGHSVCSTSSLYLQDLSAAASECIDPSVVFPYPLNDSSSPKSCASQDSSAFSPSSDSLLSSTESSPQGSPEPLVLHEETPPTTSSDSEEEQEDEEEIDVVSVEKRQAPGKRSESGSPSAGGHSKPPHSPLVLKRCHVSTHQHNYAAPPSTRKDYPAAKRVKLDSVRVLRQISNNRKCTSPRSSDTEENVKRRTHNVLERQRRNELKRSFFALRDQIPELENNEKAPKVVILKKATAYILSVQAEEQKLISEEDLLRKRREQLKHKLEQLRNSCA
Sequence of Cellular tumor antigen p53 (Homo sapiens) (P04637 whole entry, looked up): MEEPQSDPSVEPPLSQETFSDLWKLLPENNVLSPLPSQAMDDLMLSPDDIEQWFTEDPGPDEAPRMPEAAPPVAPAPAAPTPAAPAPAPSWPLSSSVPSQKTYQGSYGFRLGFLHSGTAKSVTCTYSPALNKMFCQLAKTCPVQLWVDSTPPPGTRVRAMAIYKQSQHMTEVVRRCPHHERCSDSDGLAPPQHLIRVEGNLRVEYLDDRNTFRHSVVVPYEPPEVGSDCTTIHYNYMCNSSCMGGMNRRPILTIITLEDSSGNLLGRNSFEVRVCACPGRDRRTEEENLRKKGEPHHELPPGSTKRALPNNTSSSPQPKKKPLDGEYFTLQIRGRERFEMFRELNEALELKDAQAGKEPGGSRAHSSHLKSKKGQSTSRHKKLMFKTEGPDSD
Sequence of human Retinoic Acid Receptor gamma (RARg), RARG (gene 5916) (P13631 whole entry, looked up, the tested form may be a part): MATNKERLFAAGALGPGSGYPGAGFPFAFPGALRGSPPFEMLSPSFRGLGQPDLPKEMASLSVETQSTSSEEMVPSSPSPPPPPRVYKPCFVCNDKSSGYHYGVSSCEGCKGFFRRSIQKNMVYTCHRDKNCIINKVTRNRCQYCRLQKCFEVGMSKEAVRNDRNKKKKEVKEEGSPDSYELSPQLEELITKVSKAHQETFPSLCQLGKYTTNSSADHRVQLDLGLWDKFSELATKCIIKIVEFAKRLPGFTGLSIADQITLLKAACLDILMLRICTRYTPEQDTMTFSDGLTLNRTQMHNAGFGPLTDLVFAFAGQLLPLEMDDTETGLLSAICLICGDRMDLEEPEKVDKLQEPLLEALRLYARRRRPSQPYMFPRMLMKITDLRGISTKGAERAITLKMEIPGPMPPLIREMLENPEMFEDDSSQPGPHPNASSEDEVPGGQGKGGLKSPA
Sequence of Nuclear receptor subfamily 1 group I member 2 (Homo sapiens) (O75469 whole entry, looked up, the tested form may be a part): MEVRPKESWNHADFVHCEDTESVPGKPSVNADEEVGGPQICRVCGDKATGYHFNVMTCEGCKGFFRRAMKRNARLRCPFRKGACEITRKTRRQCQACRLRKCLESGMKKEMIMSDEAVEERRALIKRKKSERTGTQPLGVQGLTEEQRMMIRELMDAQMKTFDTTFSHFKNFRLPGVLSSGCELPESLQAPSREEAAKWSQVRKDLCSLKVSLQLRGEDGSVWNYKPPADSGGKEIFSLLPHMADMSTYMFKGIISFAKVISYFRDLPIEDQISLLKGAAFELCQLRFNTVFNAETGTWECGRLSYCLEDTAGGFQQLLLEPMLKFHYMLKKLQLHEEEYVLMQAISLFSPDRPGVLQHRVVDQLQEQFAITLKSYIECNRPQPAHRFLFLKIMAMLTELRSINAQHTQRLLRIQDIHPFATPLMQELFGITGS
Sequence of human Peroxisome Proliferator-activated Receptor delta (PPARd), PPARD (gene 5467) (Q03181 whole entry, looked up, the tested form may be a part): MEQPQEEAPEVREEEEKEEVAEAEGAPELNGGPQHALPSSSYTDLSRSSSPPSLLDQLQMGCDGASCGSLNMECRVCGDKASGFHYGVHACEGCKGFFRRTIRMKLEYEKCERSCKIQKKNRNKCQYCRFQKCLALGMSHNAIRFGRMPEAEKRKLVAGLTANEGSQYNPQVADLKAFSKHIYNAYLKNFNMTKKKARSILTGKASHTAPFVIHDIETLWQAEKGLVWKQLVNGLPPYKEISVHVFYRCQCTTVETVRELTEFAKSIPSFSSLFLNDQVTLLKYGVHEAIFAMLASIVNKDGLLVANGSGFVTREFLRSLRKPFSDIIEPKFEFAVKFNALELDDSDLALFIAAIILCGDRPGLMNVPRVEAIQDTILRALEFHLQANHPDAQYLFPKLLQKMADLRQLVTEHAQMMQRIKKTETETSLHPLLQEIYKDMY
Sequence of Retinoic acid receptor alpha (Homo sapiens) (P10276 whole entry, looked up, the tested form may be a part): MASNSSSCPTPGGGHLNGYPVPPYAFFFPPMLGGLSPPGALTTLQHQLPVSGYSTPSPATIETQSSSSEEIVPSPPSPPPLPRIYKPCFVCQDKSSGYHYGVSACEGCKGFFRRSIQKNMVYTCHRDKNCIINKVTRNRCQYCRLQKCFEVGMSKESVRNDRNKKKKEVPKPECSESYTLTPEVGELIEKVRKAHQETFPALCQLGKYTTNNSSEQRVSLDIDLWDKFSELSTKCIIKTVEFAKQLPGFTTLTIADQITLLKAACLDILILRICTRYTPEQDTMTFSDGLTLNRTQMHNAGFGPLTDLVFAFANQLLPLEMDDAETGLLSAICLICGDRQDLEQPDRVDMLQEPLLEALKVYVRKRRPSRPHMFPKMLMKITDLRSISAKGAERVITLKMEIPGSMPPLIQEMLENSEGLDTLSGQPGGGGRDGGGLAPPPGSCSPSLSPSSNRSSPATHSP

Turning to `FC(F)(F)C(F)(F)C(F)(F)C(F)(F)C(F)(F)C(F)(F)C(F)(F)I`, the compound was classed as inactive in test [1], in test [2], in test [3], in test [4], in [5] and in test [6]. Moreover, the result in test [7], in test [8], in test [9], in [10] and in test [11] was inactive.
Turning to `COC(=O)C1CCC(C(=O)OC)CC1` (stereo not drawn), the compound was called inactive in test [12], in test [2], in test [3], in test [4], in test [13] and in test [5]. Also, the result in test [8], in test [9], in [10], in [11], in test [14] and in test [15] was inactive. Further, the AC50 in [4] is 163 µM (active).
With `CCCCCCCOC(=O)c1ccccc1C(=O)OCCCCCCC`, the outcome in [1], in test [2], in [3], in test [4], in test [5] and in test [16] was inactive. Further, the outcome in [6], in test [7], in test [17], in [8], in [9] and in test [18] was inactive. In addition, the call in test [15] was inactive. For the same compound, the AC50 is 10.8 µM (active) in [11] and 6.29 µM (active) in [14].
For `CC(C)(C)c1ccc(OC2CCCCC2O)cc1` (stereo not drawn), the outcome in [1], in test [2], in test [3], in [13], in [9] and in test [10] was inactive. Also, the result in test [19] was inactive. The AC50 in test [4] is 20.5 µM (active); in test [11], 28.4 µM (active); in test [14], 2.96 µM (active).
Turning to `OCC(F)(F)C(F)(F)C(F)(F)C(F)F`, the result in test [1], in test [2], in [3], in test [4], in test [5] and in test [16] was inactive. The outcome in test [6], in [7], in [8], in test [9], in test [18] and in test [11] was inactive. Also, the compound was classed as inactive in [14] and in test [15].

For orientation: AC50 means the midpoint of the concentration-response curve, whichever way the signal moves.

Values taken from PubChem BioAssay (EPA / NIEHS).
